FLuc counter = counter-screen for miR-21 project: firefly luciferase inhibitors or activators; purified FLuc, Km substrates, luminescence inhibition; Potency, µM (top dose mostly 57.5 µM), for inactives: at the highest dose activity change, negative = inhibition, hits mostly inhibitors; 360,000 compounds, 6.9% hits; AID 588342;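 also: plate controls were vehicle for no effect and reference inhibitor for full effect; nearly all actives have a fitted effect of over 55% in size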
Target sequence (P08659 whole entry, looked up): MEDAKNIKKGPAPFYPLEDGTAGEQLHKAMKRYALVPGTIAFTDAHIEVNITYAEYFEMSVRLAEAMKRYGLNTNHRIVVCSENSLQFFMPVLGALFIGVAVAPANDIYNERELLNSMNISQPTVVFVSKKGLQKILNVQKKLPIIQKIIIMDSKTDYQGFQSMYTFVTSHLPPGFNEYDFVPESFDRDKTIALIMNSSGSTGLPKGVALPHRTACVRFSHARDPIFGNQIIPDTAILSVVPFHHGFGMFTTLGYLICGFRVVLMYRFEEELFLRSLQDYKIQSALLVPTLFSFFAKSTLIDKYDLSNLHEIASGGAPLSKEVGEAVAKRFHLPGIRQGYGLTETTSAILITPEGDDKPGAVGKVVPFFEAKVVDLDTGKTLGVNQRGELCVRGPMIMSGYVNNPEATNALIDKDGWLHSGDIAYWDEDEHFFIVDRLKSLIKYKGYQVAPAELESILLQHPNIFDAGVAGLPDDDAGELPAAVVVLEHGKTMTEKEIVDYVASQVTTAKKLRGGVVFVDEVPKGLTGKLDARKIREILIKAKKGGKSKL
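Purified P. pyralis luciferase, 10 nM final, with Km-level 10 uM D-luciferin and 10 uM ATP in 50 mM Tris acetate pH 7.5, 10 mM Mg acetate, 0.01% Tween-20, 0.05% BSA; 6-point qHTS titration about 60 µM downward; luminescence read.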
Rab9 prom act = activates the Rab9 promoter | Huh7 Rab9 promoter-luciferase reporter, luminescence, 24 h | Potency, µM (titrated, usually from 9.22 µM), inactives show at the highest dose activation, negative = inhibition, usual class: activators | 320,000 compounds, 2.8% hits | AID 485297; also: % of control where 0% means no effect; nearly all actives have a fitted effect of over 60% in size
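Luciferase signal after 10 min detection reagent at ambient indicates Rab9 promoter upregulation; stably transfected Huh7 cells were treated 24 h with compound in DMSO at 37 °C, 5% CO2.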
ELG1 genotoxic = inducers of genotoxicity in HEK293T ELG1-luciferase cells; HEK293T ELG1-luciferase reporter, luminescence, 16 h; Potency, µM (doses to about 46 µM), for inactives: at the top dose activity change, positive = activation, actives largely listed as activators; 330,000 compounds, 1.3% hits; AID 504466; also: % of control where 0% means no effect; nearly all actives have a fitted effect of over 60% in size
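Genotoxicity was scored as increased ELG1-luciferase reporter signal, measured by ONE-Glo luminescence (30 min, room temperature). Compound or vehicle exposure of the HEK293T reporter cells lasted 16 hr at 37°C.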
NPC1 promoter act = activates the NPC1 promoter | Huh7 NPC1 promoter luciferase reporter, 24 h | Potency, µM (series often up to 9.22 µM), inactives show at the highest dose activation, actives largely listed as activators | 320,000 compounds, 2.4% hits; also: % of control where 0% means no effect; nearly all actives have a fitted effect of over 60% in size
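Huh7 cells stably carrying NPC1 promoter–luciferase, plated in Opti-MEM with 10% FBS for 2 h, were exposed to compound in DMSO for 24 h at 37 °C; luciferase reagent was added for 10 min and luminescence read.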
SMN2 splice enh = enhancers of SMN2 splice variant expression. Potency, µM (doses to about 46.1 µM), without a hit: at the top dose activity change, positive = activation, actives largely listed as activators. 210,000 compounds, 2.8% hits. HEK293 SMN2-luciferase splicing reporter, luminescence, 30-36 h. AID 1458; also: % of control where 0% means no effect; nearly all actives have a fitted effect of over 55% in size
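HEK293 cells carry an SMN2 […]–luciferase reporter in which exon 7 inclusion puts luciferase in frame. Cells were plated 10-12 h before compound addition, then incubated 30-36 h at 37C. ONE-Glo luminescence was read; sodium butyrate at 4.5 mM final served as control.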
The depositor's hits bear a star; ? = inconclusive; · = not tested or not shown. Hits are enriched below; roughly 7.5% of the tested compounds scored in any of these assays. Calls follow the shape of the dose curve; as a rule, active = well fitted curve in the direction sought with a large enough effect; inconclusive = small, poorly fitted or top-dose-only effect, or another doubt; inactive = no such curve, though single readings can be large; an effect the other way counts as inactive or inconclusive. Potency is read from the fitted curve at half-maximal effect.

SMILES | FLuc counter | Rab9 prom act | ELG1 genotoxic | NPC1 promoter act | SMN2 splice enh
O=C(CCl)Nc1c(C(=O)Nc2ccc3c(c2)OCCO3)oc2ccccc12 | ? | 4µM* | ? | 4µM* | ·
O=c1[nH]c(-c2ccccc2O)nc2ccccc12 | · | · | · | · | 9%
Cc1cccc(C)c1NC(=O)CN1CCN(CC(=O)c2cc(C)n(C3CC3)c2C)CC1 | 1% | -1% | 0% | -2% | ·
CCS(=O)(=O)Nc1ccc(-c2nc3cccnc3s2)cc1 | 1.7µM* | 0.71µM* | ? | 0.79µM* | ·
Cc1ccc(COc2ccc(C)nc2[N+](=O)[O-])cc1 | 2.4µM* | 0.71µM* | 3.7µM* | 0.79µM* | ·
COc1ccc(NC(=O)/C=C/c2ccccc2)c([N+](=O)[O-])c1 | ? | 3.2µM* | ? | ? | 10µM*
Fc1ccc(SCCc2ccccn2)cc1 | 17µM* | ? | ? | 22% | ·
CCC(CO)Nc1ncnc2c1cnn2-c1ccc(C)cc1 (configuration not stated) | 3.4µM* | · | · | · | ·
O=C(Cn1nnc2ccccc21)Nc1ccc([N+](=O)[O-])cc1 | 1% | -1% | 2% | -2% | ·
O=C(CCC(=O)N(CC(=O)NC1CCCCC1)c1ccc2c(c1)OCCO2)Nc1ccccn1 | -8% | 3% | ? | -6% | -8%
CC(c1ccccc1F)n1cc(C(=O)NCCCc2nc3ccccc3[nH]2)nn1 (configuration not stated) | -1% | -4% | -2% | -2% | -12%
COc1ccc(C(=O)NC2(C(F)(F)F)C(=O)NC(C)=C2C#N)cc1OC (configuration not stated) | 0% | · | · | · | ·
COCCNC(=O)C(c1ccc(O)cc1)N(Cc1ccccc1)C(=O)CCC(=O)Nc1ccccn1 (configuration not stated) | -1% | 1% | -2% | -2% | ·
Nc1nc(SCC(=O)Nc2ccccc2Sc2ccc(Cl)cc2)n[nH]1 | 2% | 0% | -4% | -1% | -45%
CN(CC(=O)N1CCCCC1)S(=O)(=O)c1cccc2cccnc12 | -2% | -2% | -10% | -2% | -5%
Cc1nc2ccc(NC(=O)CS(=O)(=O)c3ccccc3)cc2s1 | 15µM* | ? | ? | ? | ·
COC(=O)c1ccc(-c2nc(O)c(C)s2)cc1 | 9.5µM* | 0% | 11% | -4% | 3%
COc1ccc(N2C(=O)C(Cl)=C(Nc3ccccc3OC)C2=O)cc1 | 24µM* | -7% | 1% | 2% | -33%
O=C(O)CC(NC(=O)c1ccc2c(c1)OCO2)c1cccc([N+](=O)[O-])c1 (configuration not stated) | -11% | 3% | 1% | 0% | -11%
O=C(CCS(=O)(=O)c1ccccc1)Nc1ccc(-c2nc3ccccc3s2)c(O)c1 | 3% | 1.3µM* | 14% | ? | 2.5µM*
Cn1c(=O)c2c(nc(SCc3cccnc3)n2Cc2ccccc2)n(C)c1=O | -1% | -9% | 1% | 2% | -2%
Cc1c(C(=O)OCCOc2ccccc2)[nH]c2c1C(=O)CCC2 | 0.95µM* | ? | ? | 4.5µM* | 3.5µM*
O=C(N/N=C1\C(=O)c2cccc3cccc1c23)c1ccc(O)cc1 | 2.1µM* | 21% | 3% | 0% | 23%
COc1ccc2nc(NC(=O)CSc3nnc4n3C(C)(C)Cc3ccccc3-4)sc2c1 | 6.7µM* | 8% | ? | -4% | -6%
O=C(NC(=S)NNC(=O)c1ccco1)c1ccc(F)cc1 | -11% | 4% | 7% | -2% | ·
SMILES | FLuc counter | Rab9 prom act | ELG1 genotoxic | NPC1 promoter act | SMN2 splice enh
CCC(=O)Nc1nc2nc(-c3ccccc3)cc(=O)n2[nH]1 | ? | 7% | 0% | 1% | ·
Cc1nc2ccc(NC(=O)c3ccco3)cc2nc1C | ? | ? | 17% | 19% | 24%
CCn1c(SCc2nc3ccccc3s2)nnc1-c1cccs1 | 15µM* | ? | ? | 18% | ?
CCNS(=O)(=O)c1ccc(CCC(=O)NCCC2=CCCCC2)cc1 | -2% | -3% | 2% | -2% | -6%
O=C(NCCCN1CCCC1)c1ccc(Cn2c(=S)[nH]c3ccc(Br)cc3c2=O)cc1 | -5% | -1% | 4% | -6% | 11%
O=C(CCCCCCCC(=O)c1ccccc1)c1ccccc1 | -18% | -7% | 0% | 10% | 1%
COC(=O)c1cc(S(=O)(=O)NCCc2ccc(Cl)cc2)c[nH]1 | 1% | 6% | -9% | 0% | ·
Brc1ccc(-c2csc(N3CCC(c4ccccc4)C3)n2)cc1 (configuration not stated) | 6µM* | ? | 8% | ? | -33%
Cc1ccc(C(=O)NNC(=S)Nc2cccc3ccccc23)s1 | 11µM* | 28% | 4% | 1% | ·
CC(C)(C)N(Cc1ccccc1)C(=O)COC(=O)c1ccc(Br)o1 | · | 1% | -1% | -2% | ·
N#CCSc1ncccc1-c1nc2ccccc2[nH]1 | -16% | 15% | 0% | 3% | -14%
O=C(CSc1ncccc1C(=O)O)c1ccc2ccccc2c1 | 9.5µM* | ? | 5% | ? | ?
Cc1ccc(-c2c[n+](Cc3ccc(Cl)c(Cl)c3)c3n2CCC3)cc1 | 0% | -7% | -12% | -9% | -30%
Cc1ccc(C)c(-c2nc3cc(N)ccc3o2)c1 | 13µM* | ? | 10µM* | 20% | 11µM*
Cc1ccc(Nc2c(-c3ccc(N4CCOCC4)cc3)nc3ncccn23)c(C)c1 | 19µM* | -4% | -2% | 0% | 1%
Cc1nnc(SCC(=O)NNC(=O)c2ccco2)n1-c1cccc(Cl)c1 | 1% | 13% | 0% | -5% | 14%
CCc1ccc(C2CC(=O)Nc3c2c(C)nn3-c2nc(C)cc(C)n2)cc1 (configuration not stated) | -16% | · | · | · | ·
Cc1cc(C)cc(Nc2ncc3c(n2)CCCC3=O)c1 | 3.4µM* | 4µM* | ? | 4µM* | 2.5µM*
CC(C)CNC(=O)C1CCN(S(=O)(=O)c2ccc(-n3cnnn3)cc2)CC1 | 2% | -2% | 1% | -1% | ·
C=CCNC(=O)NC(=O)Cn1c(=O)c2c(ncn2CC)n(Cc2ccccc2)c1=O | -1% | 0% | 8% | -1% | ·
CC(C)(C)c1ccc(Cn2ccc(-c3ccc4c(c3)OCO4)n2)cc1 | 27µM* | 12% | 1% | 8% | 4%
COc1cc2oc(-c3ccc(O)cc3)cc(=O)c2c(OC)c1O | 24µM* | 1% | 16µM* | -2% | ·
C=CCN=C1SCC(=O)N1S(=O)(=O)c1ccc(C)cc1 | -2% | -5% | -2% | 0% | -8%
O=C(COc1ncnc2sccc12)N1CCN(c2ccccc2)CC1 | 2% | 1% | 2% | -1% | ·
O=C(CC1C(=O)NCCN1C(=O)Nc1ccccc1)Nc1cccc(Cl)c1 (configuration not stated) | 3% | 2% | 0% | -3% | -8%
